# Reference: PubChem BioAssay (EPA / NIEHS)
# Results filed as inconclusive are left out. Activity calls are given as the source filed them. Rule for the calls, unless noted: active = hit-call score of the fitted dose curve at least 0.9, where 1 is the maximum; inactive = score below 0.9.
# System: not listed separately
# Assay: CCTE_Shafer_MEA_acute_per_network_burst_spike_number_std: CCTE's Neural Acute Assay for Standard Deviation of Number of Spikes in a Network Burst, Shafer Lab (AID 2284020);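 note: fitted for decrease in spike-number SD versus DMSO so actives lower it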
# Outline: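 Acute MEA exposure, rat cortical neurons, 0.03-40 uM. Per-well % change versus own baseline; DMSO as negative control.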
Compound,outcome,AC50
Cc1cc(C2(c3cc(C)c(O)cc3C)OS(=O)(=O)c3ccccc32)c(C)cc1O,inactive,–
C=CCOC(=O)CCC1CCCCC1,inactive,–
COc1cc(C=O)ccc1OC(=O)C(C)C,–,3760 nM (active)
CN(C)C(=N)N=C(N)N,inactive,–
C[C@H]1C[C@@H]2[C@H]([C@@H](O)C[C@@]3(C)[C@H]2CC[C@]3(O)C(=O)CO)[C@@]2(C)C=CC(=O)C=C12,inactive,–
CCC(=O)OCc1ccccc1,inactive,–

# System: not listed separately
# Assay: CCTE_Shafer_MEA_acute_per_network_burst_electrodes_number_mean: CCTE's Neural Acute Assay for Mean Number of Electrodes in a Network Burst, Shafer Lab (AID 2284021);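 note: curves fitted for decreases only so hits reduce electrodes per burst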
# Outline: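 Percent change from baseline in average electrode count per network burst, rat cortical cultures on 48-well MEAs; 40-min recordings each side of exposure, DIV 13 or 15; threshold 8x rms noise; DMSO as negative control.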
row,Compound,outcome
1,Cc1cc(C2(c3cc(C)c(O)cc3C)OS(=O)(=O)c3ccccc32)c(C)cc1O,inactive
2,C=CCOC(=O)CCC1CCCCC1,inactive
3,COc1cc(C=O)ccc1OC(=O)C(C)C,inactive
4,CN(C)C(=N)N=C(N)N,inactive
5,C[C@H]1C[C@@H]2[C@H]([C@@H](O)C[C@@]3(C)[C@H]2CC[C@]3(O)C(=O)CO)[C@@]2(C)C=CC(=O)C=C12,inactive
6,CCC(=O)OCc1ccccc1,inactive

# System: not listed separately
# Assay: CCTE_Shafer_MEA_acute_network_burst_percentage: CCTE's Neural Acute Assay for Percentage of Network Bursts, Shafer Lab (AID 2284022);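 note: rat primary cortical neuron networks on multiwell MEA recorded 40 min; curves fitted for loss so actives lower network burst percentage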
# Outline: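 On DIV 13 or 15, at least three wells of rat cortical neurons per compound are dosed at 0.03-40 uM. Spontaneous firing is detected at 8x rms noise for 40 min before and after dosing at 37 C. The percent change in network-burst spike share is reported.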
row,Compound,outcome
1,Cc1cc(C2(c3cc(C)c(O)cc3C)OS(=O)(=O)c3ccccc32)c(C)cc1O,inactive
2,C=CCOC(=O)CCC1CCCCC1,inactive
3,COc1cc(C=O)ccc1OC(=O)C(C)C,inactive
4,CN(C)C(=N)N=C(N)N,inactive
5,C[C@H]1C[C@@H]2[C@H]([C@@H](O)C[C@@]3(C)[C@H]2CC[C@]3(O)C(=O)CO)[C@@]2(C)C=CC(=O)C=C12,inactive
6,CCC(=O)OCc1ccccc1,inactive

# System: not listed separately
# Assay: CCTE_Shafer_MEA_acute_cross_correlation_area: CCTE's Neural Acute Assay for Area of Cross Correlation, Shafer Lab (AID 2284024);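 note: area under pooled inter-electrode spike cross-correlation near zero lag as percent change from own baseline; curves fitted for loss of cross-correlation area so actives lower synchrony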
# Outline: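 Extracellular recordings from cultured rat cortical neurons measure network synchrony as cross-correlation area; each well's post-compound value (0.03-40 uM, 40 min) is compared with its own 40 min baseline to give percent change.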
Compound,outcome,AC50
Cc1cc(C2(c3cc(C)c(O)cc3C)OS(=O)(=O)c3ccccc32)c(C)cc1O,inactive,–
C=CCOC(=O)CCC1CCCCC1,inactive,–
COc1cc(C=O)ccc1OC(=O)C(C)C,inactive,–
CN(C)C(=N)N=C(N)N,inactive,–
C[C@H]1C[C@@H]2[C@H]([C@@H](O)C[C@@]3(C)[C@H]2CC[C@]3(O)C(=O)CO)[C@@]2(C)C=CC(=O)C=C12,–,4.5 nM (active)
CCC(=O)OCc1ccccc1,–,9.43 nM (active)

# System: not listed separately
# Assay: CCTE_Shafer_MEA_acute_cross_correlation_HWHM: CCTE's Neural Acute Assay for Cross Correlation at Half Width at Half Maximum, Shafer Lab (AID 2284026);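 note: spontaneous network firing of rat primary cortical neurons on multiwell microelectrode arrays; percent change per well from pre-dose baseline in spike cross-correlogram half width; hits are a decrease in cross-correlogram half width relative to DMSO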
# Outline: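 Percent change in cross-correlogram half width at half maximum, narrower meaning more synchrony, was derived per well from paired 40-min recordings before and during exposure to 0.03-40 uM compound in rat cortical cultures at 37 C.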
row,Compound,outcome
1,Cc1cc(C2(c3cc(C)c(O)cc3C)OS(=O)(=O)c3ccccc32)c(C)cc1O,inactive
2,C=CCOC(=O)CCC1CCCCC1,inactive
3,COc1cc(C=O)ccc1OC(=O)C(C)C,inactive
4,CN(C)C(=N)N=C(N)N,inactive
5,C[C@H]1C[C@@H]2[C@H]([C@@H](O)C[C@@]3(C)[C@H]2CC[C@]3(O)C(=O)CO)[C@@]2(C)C=CC(=O)C=C12,inactive
6,CCC(=O)OCc1ccccc1,inactive

# System: not listed separately
# Assay: CCTE_Shafer_MEA_acute_synchrony_index: CCTE's Neural Acute Assay for Synchrony, Shafer Lab (AID 2284027);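 note: network synchrony index of spontaneous spiking in primary rat cortical neurons on MEAs; fitted for loss of signal so actives lower synchrony relative to DMSO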
# Outline: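 Acute exposure of rat primary cortical neurons (DIV 13 or 15) at 0.03-40 uM. Synchrony index, 40 min before vs after, as % change relative to DMSO control.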
row,Compound,outcome
1,Cc1cc(C2(c3cc(C)c(O)cc3C)OS(=O)(=O)c3ccccc32)c(C)cc1O,inactive
2,C=CCOC(=O)CCC1CCCCC1,inactive
3,COc1cc(C=O)ccc1OC(=O)C(C)C,inactive
4,CN(C)C(=N)N=C(N)N,inactive
5,C[C@H]1C[C@@H]2[C@H]([C@@H](O)C[C@@]3(C)[C@H]2CC[C@]3(O)C(=O)CO)[C@@]2(C)C=CC(=O)C=C12,inactive
6,CCC(=O)OCc1ccccc1,inactive

# Molecular target: Estrogen receptor (Homo sapiens) (UniProt P03372)
# Assay: CCTE_Deisenroth_AIME_384WELL_LUC_Active: CCTE's 384-well Estrogen Receptor Transactivation Assay with AIME metabolic competence (ERTA luciferase; metabolism positive), Deisenroth Lab (AID 2284030; active = hit-call score of the fitted dose curve at least 0.9, where 1 is the maximum)
# Outline: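 Estrogenic luciferase signal in VM7Luc4E2 cells is measured at 24 hour, after chemicals have been preconditioned 2 hours with PB/BNF-induced rat hepatic S9 in alginate. Gain of signal is fitted relative to 17beta-estradiol, across 0.002 - 200 uM.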
# Estrogen receptor (Homo sapiens), sequence (P03372 whole entry, looked up): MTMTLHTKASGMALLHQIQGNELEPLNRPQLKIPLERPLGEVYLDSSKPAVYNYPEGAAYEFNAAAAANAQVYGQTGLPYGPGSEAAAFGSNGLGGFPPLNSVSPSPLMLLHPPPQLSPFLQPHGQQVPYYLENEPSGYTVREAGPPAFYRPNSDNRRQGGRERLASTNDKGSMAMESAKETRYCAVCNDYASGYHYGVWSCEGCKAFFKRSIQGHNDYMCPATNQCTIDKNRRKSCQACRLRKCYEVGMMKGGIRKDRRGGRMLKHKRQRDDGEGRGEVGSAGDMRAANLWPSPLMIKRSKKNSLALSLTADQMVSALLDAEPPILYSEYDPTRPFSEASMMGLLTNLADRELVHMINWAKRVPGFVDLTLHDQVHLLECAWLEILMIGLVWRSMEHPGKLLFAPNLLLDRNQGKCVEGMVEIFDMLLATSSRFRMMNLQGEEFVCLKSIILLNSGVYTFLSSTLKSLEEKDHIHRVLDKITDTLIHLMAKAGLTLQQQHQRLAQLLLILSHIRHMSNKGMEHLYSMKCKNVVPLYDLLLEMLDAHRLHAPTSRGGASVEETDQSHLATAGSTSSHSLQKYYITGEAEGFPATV
Compound,AC50,outcome
OCCOCCOCCOCCO,0.342 nM (active),–
CC(=O)OCCOC(C)=O,–,inactive
CCCCCCCCCCCCCC(=O)O,–,inactive
CCCCCCCCCC=O,–,inactive

# System: not listed separately
# Assay: CCTE_Deisenroth_AIME_384WELL_CTox_Active: Cytotoxicity Assessment (CTOX) in CCTE's 384-well Estrogen Receptor Transactivation Assay with AIME metabolic competence (metabolism positive), Deisenroth Lab (AID 2284037; active = hit-call score of the fitted dose curve at least 0.9, where 1 is the maximum;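 note: chemicals first conditioned 2 h by alginate-bound induced rat liver S9 before cells; activity means signal loss indicating cell death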)
# Outline: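 VM7Luc4E2 breast cells received medium pre-incubated 2 h with chemical over alginate microspheres holding induced male Sprague Dawley rat liver S9; viability read 24 h later by protease-substrate fluorescence. Loss of signal, bidirectional fit, 0.002–200 uM.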
row,Compound,outcome
1,OCCOCCOCCOCCO,inactive
2,CC(=O)OCCOC(C)=O,inactive
3,CCCCCCCCCCCCCC(=O)O,inactive

# Molecular target: Estrogen receptor (Homo sapiens) (UniProt P03372)
# Assay: CCTE_Deisenroth_AIME_384WELL_LUC_Inactive: CCTE's 384-well Estrogen Receptor Transactivation Assay without AIME metabolic competence (ERTA luciferase; metabolism negative), Deisenroth Lab (AID 2284038; active = hit-call score of the fitted dose curve at least 0.9, where 1 is the maximum;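 note: hits raise estrogen receptor luciferase signal so potencies reflect agonists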)
# Outline: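 Metabolism-negative mode: AIME lids stamped in alginate-water, no hepatic S9. 2 h chemical incubation → medium onto VM7Luc4E2 ERTA, 24 h. Readout luciferase luminescence; gain-of-signal fit vs 17beta-estradiol. Conc. 0.002 - 200 uM.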
Compound,AC50,outcome
OCCOCCOCCOCCO,1.71 nM (active),–
CC(=O)OCCOC(C)=O,–,inactive
CCCCCCCCCCCCCC(=O)O,–,inactive
CCCCCCCCCC=O,–,inactive

# System: not listed separately
# Assay: CCTE_Deisenroth_AIME_384WELL_CTox_Inactive: Cytotoxicity Assessment (CTOX) in CCTE's 384-well Estrogen Receptor Transactivation Assay without AIME metabolic competence (metabolism negative), Deisenroth Lab (AID 2284039; active = hit-call score of the fitted dose curve at least 0.9, where 1 is the maximum;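 note: cell viability via live-cell protease substrate cleaved to fluorescent probe; cells exposed 24 h to medium preincubated 2 h with alginate-water beads without S9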)
# Outline: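 Fluorescent protease-substrate viability readout after 24 h exposure of VM7Luc4E2 cells to conditioned medium. Chemicals (0.002–200 uM) first sat 2 h over alginate-water beads, no S9. Data fitted bidirectionally, loss of signal meaning viability loss.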
row,Compound,outcome
1,OCCOCCOCCOCCO,inactive
2,CC(=O)OCCOC(C)=O,inactive
3,CCCCCCCCCCCCCC(=O)O,inactive
